# Source: PubChem BioAssay (National Center for Advancing Translational Sciences (NCATS))
# rTrxR1 inhibitor – rat TrxR1 inhibition | recombinant rTrxR1, NADPH fluorescence consumption, selenite substrate | Potency, µM (top dose mostly 114 µM), inactives show at the top dose activity change, negative = inhibition, hits mostly inhibitors | 390,000 compounds, 1% hits; note: potency is the fitted concentration of half-maximal effect; nearly all actives have a fitted effect of over 65% in size
#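 Rat TrxR1 (90 nM in the dispensed reagent) was pre-reduced with 400 uM NADPH for 5 min at room temperature, then incubated with compound for 15 min. After 400 uM selenite was added, NADPH fluorescence (Ex 340/Em 450 nm) was followed for 8 min.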
# GALK inh – inhibitors of human galactokinase | Potency, µM (titrated, usually from 57.5 µM), inactives show top-dose activity change, negative = inhibition, actives largely listed as inhibitors | 270,000 compounds, 0.007% hits | Purified GALK, Kinase-Glo residual ATP luminescence | P51570 | AID 1868; note: potency is the fitted concentration of half-maximal effect
#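 Compounds were pin-transferred into ATP buffer (35 uM final), then GALK plus galactose (5 nM, 100 uM final) was added. After 1 h at room temperature, Kinase-Glo Plus was added and luminescence read after 10 min.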
# CtBP-E1A blk – inhibitors of CtBP/E1A interaction; 340,000 compounds, 0.49% hits; AlphaScreen GST-E1A/His-CtBP binding, 1536-well; hits give low values; activity change, % (no concentration beside the values); in the data active = activity change below about -65%; inconclusive = mostly about -30% to -63%
#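 AlphaScreen with 125 nM GST-E1A and 125 nM His-CtBP (5X stocks) in Tris pH 8.0, 300 mM NaCl, BSA, Tween 20, TCEP. Compounds preincubated 2 h at 37 deg C, then glutathione donor/nickel acceptor beads added for 1 h at 37 deg C in dark.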
# TrxR1 substrate – rat thioredoxin reductase 1 substrate activity; O89049; purified TrxR1 substrate turnover, NADPH consumption readout; Potency, µM (top dose mostly 114 µM), inactives show at the highest dose activity change, negative = substrate turnover; 390,000 compounds, 0.01% hits; AID 588456; note: potency is the fitted concentration of half-maximal effect; nearly all actives have a fitted effect of over 50% in size
#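 Rat TrxR1, dispensed at 90 nM, was prereduced with 400 uM NADPH (final) for 5 min at ~22 deg C, then incubated with compound 15 min before 400 uM selenite. A first-read NADPH fluorescence drop versus no-compound background flagged substrates.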
# Six1-Eya2 blk – blocks human Six1 binding to Eya2; AID 651725; AlphaScreen GST-Six1/His-Eya2 binding, biochemical; hits give low values; activity change, % (test concentration not listed); 360,000 compounds, 0.56% hits; in the data active = activity change below about -65%; inconclusive = mostly about -30% to -63%
#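 GST-Six1 + His-Eya2 (5X stock: 250/500 nM); Tris pH 8.0, 300 mM NaCl, 0.05% BSA, 0.02% Tween 20; GSH donor/Ni acceptor beads; 1 h 37 °C dark; AlphaScreen readout.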
# Eya2 phos inh – inhibitors of human Eya2 phosphatase activity; O00167; recombinant Eya2, OMFP fluorescence dephosphorylation (OMFP is methylfluorescein phosphate); AID 488837; 330,000 compounds, 0.006% hits; Potency, µM (series often up to 76.9 µM), without a hit: top-dose activity, negative = inhibition, usual class: inhibitors; note: potency is the fitted concentration of half-maximal effect
# Target sequence (O00167 whole entry, looked up): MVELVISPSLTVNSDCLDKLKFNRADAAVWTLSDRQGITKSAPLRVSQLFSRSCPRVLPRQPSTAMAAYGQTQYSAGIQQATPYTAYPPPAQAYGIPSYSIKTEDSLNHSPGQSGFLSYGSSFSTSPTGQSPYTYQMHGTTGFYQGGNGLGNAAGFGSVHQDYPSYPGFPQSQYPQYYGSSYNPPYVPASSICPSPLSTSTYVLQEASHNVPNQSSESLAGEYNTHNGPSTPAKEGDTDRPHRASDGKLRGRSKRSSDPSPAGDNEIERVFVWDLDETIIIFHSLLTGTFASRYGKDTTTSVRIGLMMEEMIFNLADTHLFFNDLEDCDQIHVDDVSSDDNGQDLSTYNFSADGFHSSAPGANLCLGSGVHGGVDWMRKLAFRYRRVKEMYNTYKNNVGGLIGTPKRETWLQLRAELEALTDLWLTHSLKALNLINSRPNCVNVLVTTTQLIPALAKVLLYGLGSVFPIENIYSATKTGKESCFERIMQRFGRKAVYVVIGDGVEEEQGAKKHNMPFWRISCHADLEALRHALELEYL
#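 Eya2 (0.2 uM) preincubated 10 min at ambient with compound, then OMFP substrate added at 50 uM; 10 min reaction in 50 mM HEPES pH 7.5, 50 mM NaCl, 5 uM MgCl2, 0.05% BSA, 1 mM DTT. Fluorescence read at Ex 485/Em 525 nm.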
# The depositor's hits bear a star; ? = inconclusive; . = no result given; [ ] = remark or other dose. An excerpt weighted towards active compounds, which were near 1.5% of everything screened. Unless noted, calls come from the whole dose curve; as a rule, active = well fitted curve in the direction sought with a large enough effect; inconclusive = small, poorly fitted or top-dose-only effect, or another doubt; inactive = no such curve, though single readings can be large; an effect the other way counts as inactive or inconclusive. % is set by controls: 0 for no effect and ±100 for the full control effect.
SMILES,rTrxR1 inhibitor,GALK inh,CtBP-E1A blk,TrxR1 substrate,Six1-Eya2 blk,Eya2 phos inh
COc1ccc(OCC(=O)N/N=C/c2cccc3cccnc23)cc1,19%,.,-86*,0%,-80*,.
Cc1ccc(/C=C/C(=O)OC(C)C(=O)Nc2ccc(Cl)cn2)o1 (stereo not given),14µM*,0%,-15,1%,-9,-4%
CC(C)Cc1nn2c(=O)cc(COC(=O)c3cccc(NC(=O)c4cccs4)c3)nc2s1,7%[57.1 µM],.,.,0%[57.1 µM],.,.
COc1ccccc1Nc1nc(-c2c(C)nc3ncccn23)cs1,12%,0%,-92*,4%,-85*,5%
COc1ccc(C(CCNCc2ccc(OC(C)C)cc2)C(C)C)cc1 (stereo not given),15%[57.1 µM],-4%,8,3%[57.1 µM],4,-22%
O=[N+]([O-])c1ccc2c(OCc3nnc(-c4ccccc4Br)o3)ncnc2c1,4%,-1%,-85*,4%,-70*,4%
O=C(CC(c1cccs1)N1Cc2ccccc2C1=O)Nc1ccc(F)cc1 (stereo not given),-5%,.,.,-2%,.,.
COc1cccc(C(NC(C)=O)c2ccc3cccnc3c2O)c1 (stereo not given),15%,.,-91*,4%,-67*,-7%
COc1cccc(CN(Cc2ccco2)c2cnc(S(C)(=O)=O)nc2C(=O)Nc2cccc(Cl)c2C)c1,10%,.,.,-5%,.,.
COc1ccc(CNCCC(c2ccc(OC(C)C)cc2)c2ccccc2OC)cc1 (stereo not given),16%,4%,-12,-1%,-26,-8%
COCCCNC(=O)/C=C/c1ccc(Cl)cc1Cl,16%[57.1 µM],2%,8,10%[57.1 µM],4,-10%
CCCCOc1ccc(C(O)(CCN2CCOCC2)c2ccccc2)cc1 (stereo not given),40µM*,-1%,.,-5%,1,4%
CCS(=O)(=O)c1ncc(Cl)c(C(=O)Nc2ccc(S(=O)(=O)N3CCCC(C)C3)cc2)n1 (stereo not given),2.5µM*,1%,-4,-2%,19,-3%
C=C1C=C(C(F)F)n2ncc(C(=O)NCc3ccccc3OC)c2N1,7%,.,.,4%,.,.
CCOC(=O)C1(C)C(C(=O)OC)=C(c2ccc(OC)cc2)c2ccccc2N1C(=O)OC (stereo not given),40µM*,.,0,3%,-4,-15%
C/C(=N\NC(=O)c1ccc(F)cc1)c1ccccn1,14%,.,.,3%,-92*,8%
Cc1ccc(CNC(=O)Cn2ccn(-c3ccc(C)c(C)c3)c(=O)c2=O)cc1,5%,.,.,0%,.,.
C=C1C(=O)[C@@]23[C@H](O)C[C@@H]4C(C)(C)CC[C@H](O)[C@]4(C)[C@@H]2C[C@H](O)[C@@H]1[C@H]3O,16µM*,.,-2,7%,0,7%
COc1cccc(/C=N/Nc2ccc([N+](=O)[O-])cn2)c1O,2%[57.1 µM],.,171,0%[57.1 µM],725,5%
Cc1cccc(N(Cc2cc(=O)[nH]c3ccccc23)C(=O)CCl)c1,4µM*,.,.,10%,-5,13%
CCOc1ccccc1/C=N/Nc1ccnc(=O)[nH]1,1%,-1%,-16,-2%,-6,-8%
O=C(CNC(=O)c1ccccc1Br)N/N=C/c1cc(Br)ccc1O,7%,0%,-73*,0%,?,7%
CC(C)(C)c1ccc(/C=N/Nc2nncn2N)cc1,25%[57.1 µM],-2%,-18,11%[57.1 µM],-12,-11%
Cc1ccc(C)c(S(=O)(=O)N(C)c2ccc(OC(=O)CN3C(=O)NC4(CCCC4)C3=O)cc2)c1,9%,.,0,-2%,3,.
Cc1ccccc1NC(=O)Cn1cc(S(=O)(=O)N2CCCC2)c(S(=O)(=O)N2CCCC2)c1,14%,.,.,2%,.,.
SMILES,rTrxR1 inhibitor,GALK inh,CtBP-E1A blk,TrxR1 substrate,Six1-Eya2 blk,Eya2 phos inh
CCN(CC)/[N+]([O-])=N/Oc1ccc([N+](=O)[O-])cc1[N+](=O)[O-],14µM*,.,.,-11%,.,.
COC(=O)c1ccc(C(=O)OC)c(NC(=O)c2c(-c3ccccc3)noc2C)c1,7%,.,.,2%,.,.
CCOC(=O)C1CCN(Cc2ccc(O)c3ncccc23)CC1,7.1µM*,-1%,-98*,8%,-92*,2%
Cc1cn2c(=O)cc(COc3ccccc3NC(=O)c3ccc(Cl)cc3)nc2s1,20%,.,.,2%,.,.
COc1cccc2sc(N3CCN(C(=O)CS(=O)(=O)c4ccc(Cl)cc4)CC3)nc12,14%[57.1 µM],.,.,-1%[57.1 µM],.,.
COc1ccc(C2Nc3ccccc3C(=O)N2Cc2ccco2)cc1COc1c(C)cccc1C (stereo not given),20µM*,.,.,18%,.,.
CC(=NNC(=S)Nc1ccccc1)c1ccccn1,.,.,?,.,-89*,.
COc1c(O)cccc1/C=N/NC(=O)Cn1ccnc1C,7%,-2%,.,1%,-93*,4%
CCC(=O)N1CCc2cc(Br)cc(S(=O)(=O)CCC(=O)NCc3ccc(F)cc3)c21,9%,.,.,-2%[2.29 µM],.,.
O=c1cc(C23CC4CC(CC(C4)C2)C3)[nH][nH]1,14µM*,-2%,3,9%,2,.
Cc1ccc(S(=O)(=O)NCCc2nnc3ccc(SCc4ccc(F)cc4)nn23)cc1,10%,.,.,-7%,.,.
Cc1cccc(N2CCN(C(=O)c3ccc4c(c3)N(Cc3ccccc3)C(=O)c3ccccc3S4(=O)=O)CC2C)c1 (stereo not given),18%,.,.,-2%,.,.
CN(CC1CCCO1)S(=O)(=O)c1ccc(C(=O)Nc2nc(-c3ccccn3)cs2)cc1 (stereo not given),3%[57.1 µM],-1%,-92*,-6%[57.1 µM],?,1%
CCCCn1c(N)c(N(CC(C)C)C(=O)C2CCN(c3ncnc4sc(C)c(C)c34)CC2)c(=O)[nH]c1=O,-8%,.,13,-9%,-4,-25%
CCOC(=O)CN(C(=O)CSc1nnc2c(n1)[nH]c1ccccc12)c1ccccc1,1%[57.1 µM],-1%,?,-4%[57.1 µM],?,21%
Cc1ccc(O)c(NC(=O)CCS(=O)(=O)c2nc(-c3cccs3)cc(C(F)(F)F)n2)c1,20µM*,.,.,-3%,.,.
Cc1cc(C)nc(N/N=C/c2ccccc2OCc2ccc(Br)cc2)n1,-2%,1%,4,-5%,0,-8%
COc1ccc(CCNC(=O)Cn2c(=O)c3cccn3c3ccc(F)cc32)c(OC)c1,17%,.,.,-4%,.,.
COc1ccc(N(Cc2cccs2)C(=O)COc2ccc(C(C)C)cc2)cc1,19%,.,.,-7%,.,.
O=C1CN(CC(=O)N2CCOCC2)c2ccccc2O1,.,-1%,.,.,.,-1%
O=c1cc(-c2ccccc2)n(S(=O)(=O)c2ccccc2)o1,?,0%,-3,-4%,4,4%
CN(C)S(=O)(=O)c1cccc(NC(=S)N/N=C/c2ccc(O)c(O)c2O)c1,?,-7%,-97*,-8%,-93*,-2%
CCN(CC)CCCNC(=O)c1cn(CC)c2cc(N3CCN(C(=O)c4ccco4)CC3)c(F)cc2c1=O,71µM*,-4%,-14,76%,-6,-6%
